Results: PubChem BioAssay AID1159580 (chemical genetic matrix, 2015)
Several values for one entry are separate records, joined by “and”; a condition that tells them apart may be missing. Identical values can stand only once. Among all 5,500 compounds or so, about 2,000 (36%) were called active. Inconclusive results (about 18%) are left out. No stated cut-off is given here; in the data, active means normalized growth mostly below about 0.91 (no sharp cut-off); inconclusive means no clear call, values can overlap the other calls; inactive means mostly above about 0.92. The list shows a part of the results.

Assay: chemical genetic growth profiling, strain panel (AID 1159580);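 further: tested at 20 µM; growth read once vehicle control cultures reached saturation at 30 °C; 1 = growth at the plate median or of vehicle wells; lower values mean less growth of the strain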
Details: S. cerevisiae deletion strains, growth OD

Measured: normalized growth

CN[C@@H]1C(OC2[C@H](O[C@H]3[C@H](O)[C@@H](O)[C@H](N=C(N)N)[C@@H](O)[C@@H]3N=C(N)N)OC(C)[C@]2(O)CO)OC(CO)C(O)C1O (some centres not stated)
inactive: locus YAL021C, strain ccr4, hits give low values 1.02 | locus YAL026C, strain drs2, hits give low values 1.02 | locus YAL030W, strain snc1, hits give low values 0.997 | locus YBL061C, strain skt5, hits give low values 0.996 | locus YBR009C, strain hhf1, hits give low values 1.01 | locus YBR021W, strain FUR4, hits give low values 0.988 | locus YBR023C, strain chs3, hits give low values 1.01 | locus YBR171W, strain sec66, hits give low values 0.996 | locus YBR229C, strain ROT2, hits give low values 0.993 | locus YBR231C, strain swc5, hits give low values 1.01 | locus YBR279W, strain paf1, hits give low values 1.01 | locus YCL011C, strain gbp2, hits give low values 1.05 | locus YCL016C, strain dcc1, hits give low values 1.02 | locus YCL029C, strain bik1, hits give low values 0.978 | locus YCL069W, strain vba3, hits give low values 1.03 | locus YCR088W, strain abp1, hits give low values 0.994 | locus YDL005C, strain med2, hits give low values 0.998 | locus YDL035C, strain GPR1, hits give low values 1.03 | locus YDL040C, strain nat1, hits give low values 0.999 | locus YDL074C, strain BRE1, hits give low values 0.989 | locus YDL101C, strain DUN1, hits give low values 0.979 | locus YDL185W, strain tfp1, hits give low values 0.984 | locus YDL192W, strain arf1, hits give low values 0.989 | locus YDR001C, strain nth1, hits give low values 1.02 | locus YDR069C, strain doa4, hits give low values 1 | locus YDR101C, strain arx1, hits give low values 0.992 | locus YDR137W, strain rgp1, hits give low values 0.998 | locus YDR159W, strain sac3, hits give low values 0.982 | locus YDR162C, strain NBP2, hits give low values 1.01 | locus YDR195W, strain ref2 0.942 | locus YDR297W, strain sur2, hits give low values 1 | locus YDR318W, strain mcm21, hits give low values 0.98 | locus YDR334W, strain swr1, hits give low values 1.02 | locus YDR335W, strain msn5, hits give low values 1.01 | locus YDR388W, hits give low values 0.975 | locus YDR392W, strain spt3, hits give low values 1.02 | locus YDR502C, strain sam2, hits give low values 0.985 | locus YEL003W, strain gim4, hits give low values 1 | locus YEL037C, strain rad23, hits give low values 1.01 | locus YEL061C, strain CIN8 (second series), hits give low values 1.01 | locus YEL061C, strain CIN8, hits give low values 0.995 | locus YER015W, strain faa2, hits give low values 1.01 | locus YER016W, strain bim1, hits give low values 1 | locus YER110C, hits give low values 0.97 | locus YER111C, strain swi4, hits give low values 1.01 | locus YER155C, strain BEM2 (second series), hits give low values 0.994 | locus YER155C, strain BEM2, hits give low values 0.987 | locus YER167W, strain BCK2, hits give low values 0.99 | locus YFR010W, strain ubp6, hits give low values 0.993 | locus YGL078C, strain dbp3, hits give low values 0.97 | locus YGL086W, strain mad1, hits give low values 1 | locus YGL167C, strain pmr1, hits give low values 0.996 | locus YGL173C, strain kem1, hits give low values 1.02 | locus YGL227W, strain vid30, hits give low values 0.993 | locus YGL240W, strain doc1, hits give low values 1.01 | locus YGL248W, strain PDE1, hits give low values 0.975 | locus YGL253W, strain hxk2, hits give low values 1.02 | locus YGR135W, strain pre9, hits give low values 0.956 | locus YGR229C, strain SMI1, hits give low values 1.02 | locus YGR252W, strain gcn5, hits give low values 0.943 | locus YHR013C, strain ard1, hits give low values 1.03 | locus YHR027C, strain rpn1, hits give low values 1.01 | locus YHR030C, strain SLT2, hits give low values 0.993 and 1.03 | locus YHR079C, strain IRE1 (second series), hits give low values 0.98 | locus YHR079C, strain IRE1, hits give low values 1.03 | locus YHR094C, strain hxt1, hits give low values 0.972 | locus YHR129C, strain ARP1, hits give low values 0.998 | locus YHR142W, strain chs7, hits give low values 1.02 | locus YHR200W, strain rpn10, hits give low values 0.981 | locus YIL066C, strain RNR3, hits give low values 0.992 | locus YIL073C, strain SPO22, hits give low values 0.958 | locus YIL125W, strain kgd1, hits give low values 0.981 | locus YIR030C, strain dcg1, hits give low values 0.975 | locus YJL092W, strain hpr5, hits give low values 0.999 | locus YJL095W, strain BCK1 (second series), hits give low values 1 | locus YJL095W, strain BCK1, hits give low values 0.975 and 1.05 | locus YJL115W, strain asf1, hits give low values 1 | locus YJL129C, strain trk1, hits give low values 0.981 | locus YJL134W, strain LCB3, hits give low values 0.99 | locus YJL154C, strain vps35, hits give low values 1.01 | locus YJL164C, strain tpk1, hits give low values 1.02 | locus YJL166W, strain qcr8, hits give low values 1.02 | locus YJL168C, strain set2, hits give low values 0.973 | locus YJL187C, strain SWE1 (second series), hits give low values 0.981 | locus YJR043C, strain POL32, hits give low values 1.04 | locus YJR066W, strain TOR1, hits give low values 0.975 | locus YJR075W, strain HOC1, hits give low values 0.985
